Test results: the supplement of paper PMC8007513
Where a name gives a salt, the structure may show the parent alone. ± gives the standard error. Screen size: about 1,300 compounds; about 130 (10%) showed an effect of 50% or more. The full list was thinned out, with strong results kept by preference.

System: Trichoderma virens ATCC 9645
Test: growth yield (OD600) with compound + IPBC relative to untreated control; higher = less growth inhibition
Conditions: compound concentration: 100 uM, IPBC concentration: 200 ng/ml
Outline: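 For each 96-well plate, 100 μl aliquots were prepared with Trichoderma virens ATCC 9645 spores suspended at 15,000 spores ml^−1 in potato dextrose broth. The spores had been harvested from potato dextrose agar plates after 7 days. Library compounds were present at 100 μM final, some wells also receiving a biocide at 200 ng ml^−1, and plates were grown at 30 °C with OD600 read on a BioTek EL800 at 40 h and 72 h. Reported growth, relative to the control lacking both agents, is the mean of duplicate screens.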

O=C(Nc1ccccc1)OCC(CN1CCCCC1)OC(=O)Nc1ccccc1 (stereo not drawn) [Diperodon hydrochloride] + CCCCNC(=O)OCC#CI [3-iodo-2-propynyl butylcarbamate (IPBC)]
growth yield (40 h): 77.4 ± 4.3% | growth yield (72 h): 96.9 ± 1.7%

CN(C)CC/C=C1\c2ccccc2CSc2ccccc21 [Dosulepin hydrochloride] + CCCCNC(=O)OCC#CI [3-iodo-2-propynyl butylcarbamate (IPBC)]
growth yield (40 h): 77.5% | growth yield (72 h): 99 ± 1.1%

COc1cc2nc(N3CCN(C(=O)c4ccco4)CC3)nc(N)c2cc1OC [Prazosin hydrochloride] + CCCCNC(=O)OCC#CI [3-iodo-2-propynyl butylcarbamate (IPBC)]
growth yield (40 h): 84.82 ± 0.32% | growth yield (72 h): 92.6 ± 1.1%

CC(=O)N[C@@H](CC(C)C)C(=O)O [N-Acetyl-L-leucine] + CCCCNC(=O)OCC#CI [3-iodo-2-propynyl butylcarbamate (IPBC)]
growth yield (40 h): 86.57 ± 0.16% | growth yield (72 h): 93.8 ± 2.3%

CC(C)CC(=O)N[C@H](C(=O)N[C@H](C(=O)N[C@@H](CC(C)C)[C@@H](O)CC(=O)N[C@@H](C)C(=O)N[C@@H](CC(C)C)[C@@H](O)CC(=O)O)C(C)C)C(C)C [Pepstatin A] + CCCCNC(=O)OCC#CI [3-iodo-2-propynyl butylcarbamate (IPBC)]
growth yield (40 h): 96.4 ± 11% | growth yield (72 h): 103 ± 6.7%

c1ccc2c(CC3=NCCN3)cccc2c1 [Naphazoline hydrochloride] + CCCCNC(=O)OCC#CI [3-iodo-2-propynyl butylcarbamate (IPBC)]
growth yield (40 h): 87 ± 1.9% | growth yield (72 h): 91.9%

CC(=O)OCC(=O)[C@@]1(O)CC[C@H]2[C@@H]3CCC4=CC(=O)C=C[C@]4(C)[C@@]3(F)[C@@H](O)C[C@@]21C [Isoflupredone acetate] + CCCCNC(=O)OCC#CI [3-iodo-2-propynyl butylcarbamate (IPBC)]
growth yield (40 h): 87.8 ± 2.1% | growth yield (72 h): 91.7 ± 1.1%

O=C1NCCN1CCN1CCC(c2cn(-c3ccc(F)cc3)c3ccc(Cl)cc23)CC1 [Sertindole] + CCCCNC(=O)OCC#CI [3-iodo-2-propynyl butylcarbamate (IPBC)]
growth yield (40 h): 5.24 ± 0.79% | growth yield (72 h): 3.46 ± 0.1%

C[C@]12CC[C@@H]3c4ccc(OS(=O)(=O)O)cc4CC[C@H]3[C@@H]1CCC2=O [Estropipate] + CCCCNC(=O)OCC#CI [3-iodo-2-propynyl butylcarbamate (IPBC)]
growth yield (40 h): 87 ± 1.6% | growth yield (72 h): 89.7 ± 2%

CC(=O)Nc1ccc(O)cc1 [Acetaminophen] + CCCCNC(=O)OCC#CI [3-iodo-2-propynyl butylcarbamate (IPBC)]
growth yield (40 h): 105 ± 20% | growth yield (72 h): 103 ± 14%

C#CCN(C)Cc1ccccc1 [Pargyline hydrochloride] + CCCCNC(=O)OCC#CI [3-iodo-2-propynyl butylcarbamate (IPBC)]
growth yield (40 h): 89.3 ± 4.5% | growth yield (72 h): 95.5 ± 2.4%

COC(=O)Nc1nc2cc(C(=O)c3cccs3)ccc2[nH]1 [Nocodazole] + CCCCNC(=O)OCC#CI [3-iodo-2-propynyl butylcarbamate (IPBC)]
growth yield (40 h): 107 ± 2.9% | growth yield (72 h): 109 ± 1.1%

Oc1c(Cl)cc(Cl)c(Cl)c1Cc1c(O)c(Cl)cc(Cl)c1Cl [Hexachlorophene] + CCCCNC(=O)OCC#CI [3-iodo-2-propynyl butylcarbamate (IPBC)]
growth yield (40 h): 19.4 ± 4.8% | growth yield (72 h): 80.2 ± 2.6%

O=C(O)c1cn(-c2ccc(F)cc2)c2cc(N3CCNCC3)c(F)cc2c1=O [Sarafloxacin] + CCCCNC(=O)OCC#CI [3-iodo-2-propynyl butylcarbamate (IPBC)]
growth yield (40 h): 81.2 ± 6.8% | growth yield (72 h): 98.2 ± 5.5%

CN[C@@H]1[C@H](O[C@H]2[C@H](O[C@H]3[C@H](O)[C@@H](O)[C@H](N=C(N)N)[C@@H](O)[C@@H]3N=C(N)N)O[C@@H](C)[C@]2(O)C=O)O[C@@H](CO)[C@H](O)[C@H]1O [Streptomycin sulfate] + CCCCNC(=O)OCC#CI [3-iodo-2-propynyl butylcarbamate (IPBC)]
growth yield (40 h): 101 ± 3.8% | growth yield (72 h): 99.9 ± 1.1%

CC(C)[N+](C)(CCOC(=O)C1c2ccccc2Oc2ccccc21)C(C)C [Propantheline bromide] + CCCCNC(=O)OCC#CI [3-iodo-2-propynyl butylcarbamate (IPBC)]
growth yield (40 h): 78.8 ± 3.2% | growth yield (72 h): 89.1 ± 3.6%

O=C(O)COC(=O)Cc1ccccc1Nc1c(Cl)cccc1Cl [Aceclofenac] + CCCCNC(=O)OCC#CI [3-iodo-2-propynyl butylcarbamate (IPBC)]
growth yield (40 h): 79.9 ± 0.48% | growth yield (72 h): 95.9 ± 1.7%

CN(C)CCC=C1c2ccccc2C=Cc2ccccc21 [Cyclobenzaprine hydrochloride] + CCCCNC(=O)OCC#CI [3-iodo-2-propynyl butylcarbamate (IPBC)]
growth yield (40 h): 65.1% | growth yield (72 h): 88.41 ± 0.73%

CN(C)CCCOc1nn(Cc2ccccc2)c2ccccc12 [Benzydamine hydrochloride] + CCCCNC(=O)OCC#CI [3-iodo-2-propynyl butylcarbamate (IPBC)]
growth yield (40 h): 65.8 ± 2.2% | growth yield (72 h): 88.4 ± 2.2%

CN(C/C=C/c1ccccc1)Cc1cccc2ccccc12 [Naftifine hydrochloride] + CCCCNC(=O)OCC#CI [3-iodo-2-propynyl butylcarbamate (IPBC)]
growth yield (40 h): 13.2 ± 3% | growth yield (72 h): 50 ± 2.2%

CN(C)CCOC(c1ccc(Cl)cc1)c1ccccn1 (stereo not drawn) [Carbinoxamine maleate salt] + CCCCNC(=O)OCC#CI [3-iodo-2-propynyl butylcarbamate (IPBC)]
growth yield (40 h): 103 ± 9.4% | growth yield (72 h): 102 ± 4.9%

O=C(CCCCCCC(=O)Nc1ccccc1)NO [Vorinostat] + CCCCNC(=O)OCC#CI [3-iodo-2-propynyl butylcarbamate (IPBC)]
growth yield (40 h): 107 ± 9.5% | growth yield (72 h): 99.5 ± 3.9%

O=C(O)Cc1ccccc1Nc1c(Cl)cccc1Cl [Diclofenac sodium] + CCCCNC(=O)OCC#CI [3-iodo-2-propynyl butylcarbamate (IPBC)]
growth yield (40 h): 44.79 ± 0.32% | growth yield (72 h): 74.7 ± 1.5%

CCC1(c2cccc(O)c2)CCCCN(C)C1 (stereo not drawn) [Meptazinol hydrochloride] + CCCCNC(=O)OCC#CI [3-iodo-2-propynyl butylcarbamate (IPBC)]
growth yield (40 h): 89.7 ± 3.6% | growth yield (72 h): 92.5 ± 2.7%

OC(CCN1CCCCC1)(c1ccccc1)C1CCCCC1 (stereo not drawn) [Trihexyphenidyl-D,L Hydrochloride] + CCCCNC(=O)OCC#CI [3-iodo-2-propynyl butylcarbamate (IPBC)]
growth yield (40 h): 101 ± 16% | growth yield (72 h): 102 ± 8.6%

CN(C)CC/C=C1/c2ccccc2Sc2ccc(Cl)cc21 [Chlorprothixene hydrochloride] + CCCCNC(=O)OCC#CI [3-iodo-2-propynyl butylcarbamate (IPBC)]
growth yield (40 h): 24.5 ± 7.9% | growth yield (72 h): 83.6 ± 8.9%

OCCOCCN1CCN(C2=Nc3ccccc3Sc3ccccc32)CC1 [Quetiapine hemifumarate] + CCCCNC(=O)OCC#CI [3-iodo-2-propynyl butylcarbamate (IPBC)]
growth yield (40 h): 72.75 ± 0.64% | growth yield (72 h): 85.7 ± 3.2%

CCNCC(O)c1cccc(O)c1 (stereo not drawn) [Etilefrine hydrochloride] + CCCCNC(=O)OCC#CI [3-iodo-2-propynyl butylcarbamate (IPBC)]
growth yield (40 h): 96.9 ± 3.5% | growth yield (72 h): 98.1 ± 2.4%

CN(Cc1ccc(C(C)(C)C)cc1)Cc1cccc2ccccc12 [Butenafine Hydrochloride] + CCCCNC(=O)OCC#CI [3-iodo-2-propynyl butylcarbamate (IPBC)]
growth yield (40 h): 4.13% | growth yield (72 h): 2.73%

CCOC(=O)[C@@](C)(N)Cc1ccc(O)c(O)c1 [Methyldopate hydrochloride] + CCCCNC(=O)OCC#CI [3-iodo-2-propynyl butylcarbamate (IPBC)]
growth yield (40 h): 110 ± 6% | growth yield (72 h): 106 ± 6.2%

OCCN1CCN(CC/C=C2/c3ccccc3Sc3ccc(Cl)cc32)CC1 [Zuclopenthixol dihydrochloride] + CCCCNC(=O)OCC#CI [3-iodo-2-propynyl butylcarbamate (IPBC)]
growth yield (40 h): 4.92 ± 0.16% | growth yield (72 h): 3.57 ± 0.21%

Clc1ccc2c(c1)C(N1CCNCC1)=Nc1ccccc1O2 [Amoxapine] + CCCCNC(=O)OCC#CI [3-iodo-2-propynyl butylcarbamate (IPBC)]
growth yield (40 h): 81.3 ± 6% | growth yield (72 h): 99.9 ± 7%

Cc1ccc(Cl)c(Nc2ccccc2C(=O)O)c1Cl [Meclofenamic acid sodium salt monohydrate] + CCCCNC(=O)OCC#CI [3-iodo-2-propynyl butylcarbamate (IPBC)]
growth yield (40 h): 71.3 ± 1.4% | growth yield (72 h): 85.3 ± 1.8%

COc1ccccc1Oc1c(NS(=O)(=O)c2ccc(C(C)(C)C)cc2)nc(-c2ncccn2)nc1OCCO [Bosentan] + CCCCNC(=O)OCC#CI [3-iodo-2-propynyl butylcarbamate (IPBC)]
growth yield (40 h): 117 ± 2.4% | growth yield (72 h): 114 ± 5.8%

O=c1[nH]c2ccccc2n1CCCN1CCC(n2c(=O)[nH]c3cc(Cl)ccc32)CC1 [Domperidone] + CCCCNC(=O)OCC#CI [3-iodo-2-propynyl butylcarbamate (IPBC)]
growth yield (40 h): 63.5 ± 2.9% | growth yield (72 h): 91.8 ± 2.4%

CN(C)CCOC1=Cc2ccccc2Sc2ccc(Cl)cc21 [Zotepine] + CCCCNC(=O)OCC#CI [3-iodo-2-propynyl butylcarbamate (IPBC)]
growth yield (40 h): 38.6 ± 0.16% | growth yield (72 h): 97.7%

CC(C)C(=O)OCC(=O)[C@@]12O[C@H](C3CCCCC3)O[C@@H]1C[C@H]1[C@@H]3CCC4=CC(=O)C=C[C@]4(C)[C@H]3[C@@H](O)C[C@@]12C [Ciclesonide] + CCCCNC(=O)OCC#CI [3-iodo-2-propynyl butylcarbamate (IPBC)]
growth yield (40 h): 107 ± 6.8% | growth yield (72 h): 103 ± 5.8%

CN(C/C=C/C#CC(C)(C)C)Cc1cccc2ccccc12 [Terbinafine] + CCCCNC(=O)OCC#CI [3-iodo-2-propynyl butylcarbamate (IPBC)]
growth yield (40 h): 3.18 ± 0.64% | growth yield (72 h): 2.94 ± 0.42%

CC12CC3CC(C)(C1)CC(N)(C3)C2 [Memantine Hydrochloride] + CCCCNC(=O)OCC#CI [3-iodo-2-propynyl butylcarbamate (IPBC)]
growth yield (40 h): 109 ± 3% | growth yield (72 h): 108 ± 4.2%
